An excerpt weighted towards active compounds, which were near 19% of everything screened.
RORg inh – inhibitors of mouse ROR gamma transcriptional activity | P51450 | actives 5.4% (n = 310,000) | Potency, µM (highest dose often 53.6 µM), without a hit: at the highest dose activity change, negative = inhibition, usual class: inhibitors | Drosophila S2 Gal4-RORgamma UAS-luciferase reporter, 20 h; further: nearly all actives have a fitted effect of over 60% in size
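Luminescence from a UAS-regulated Photinus luciferase reporter in stably transfected Drosophila Schneider cells is measured; decreased signal marks ROR gamma inhibition. Fusion expression is induced by 700 uM copper sulfate for 20 hr.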
Gal4-VP16 FLuc – Gal4-VP16 reporter inhibition counter-screen. Drosophila S2 Gal4-VP16 UAS-luciferase, luminescence, 20 h. Potency, µM (top dose mostly 53.6 µM), for inactives: at the top dose activity, negative = inhibition, usual class: inhibitors. AID 2546. actives 3.5% (n = 310,000);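 further: Gal4-VP16 expression switched on by copper sulfate through the metallothionein promoter; nearly all actives have a fitted effect of over 50% in size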
TDP1 cell noCPT – qHTS for Inhibitors of human tyrosyl-DNA phosphodiesterase 1 (TDP1): qHTS in cells in absence of CPT. DT40 Tdp1-/- hTDP1 cells, no CPT, ATP luminescence, 48 h. Potency, µM (doses to about 46.2 µM), without a hit: at the highest dose activity change, negative = growth inhibition, most hits filed as inhibitors. actives 15% (n = 420,000). AID 686978, 2013; further: nearly all actives have a fitted effect of over 55% in size
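Seeded 400 DT40-hTDP1 cells/well (vehicle DMSO, no 20 nM CPT); pinned compounds; ≥48 hr at 37 °C; CellTiter-Glo luminescence as viability measure.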
TDP1 block – TDP1 (human) enzyme inhibition; Q9NUW8; recombinant TDP1, AlphaScreen DNA substrate cleavage; Potency, µM (doses to about 130 µM), without a hit: at the top dose activity change, negative = inhibition, most hits filed as inhibitors; actives 0.28% (n = 350,000); AID 485290; further: nearly all actives have a fitted effect of over 40% in size
Target sequence (Q9NUW8 whole entry, looked up): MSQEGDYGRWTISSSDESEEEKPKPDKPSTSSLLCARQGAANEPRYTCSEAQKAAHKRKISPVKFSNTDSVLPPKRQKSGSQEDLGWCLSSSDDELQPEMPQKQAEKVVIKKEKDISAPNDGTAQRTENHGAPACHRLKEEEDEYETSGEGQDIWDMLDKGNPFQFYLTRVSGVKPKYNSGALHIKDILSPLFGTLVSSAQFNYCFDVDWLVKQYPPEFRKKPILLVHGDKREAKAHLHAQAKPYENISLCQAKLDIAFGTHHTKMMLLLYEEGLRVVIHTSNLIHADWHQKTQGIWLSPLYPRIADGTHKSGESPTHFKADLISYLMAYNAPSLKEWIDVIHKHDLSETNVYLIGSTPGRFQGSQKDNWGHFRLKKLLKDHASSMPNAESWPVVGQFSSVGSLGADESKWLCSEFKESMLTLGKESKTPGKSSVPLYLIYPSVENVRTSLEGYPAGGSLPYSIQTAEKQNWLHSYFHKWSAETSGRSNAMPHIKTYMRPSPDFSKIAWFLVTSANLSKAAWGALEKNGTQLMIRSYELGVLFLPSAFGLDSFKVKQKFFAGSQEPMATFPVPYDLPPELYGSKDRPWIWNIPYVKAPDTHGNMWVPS
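E. coli-derived human Tdp1, 1 nM final. Cpd preinc 15 min RT; substrate 15 nM final, 5 min RT; AS bead mix 10 ug/ml final, 10 min RT. Signal loss = tyrosine-FITC cleavage. No-enzyme wells = max signal.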
TDP1 cell CPT – DT40-hTDP1 cell growth loss with CPT. actives 12% (n = 420,000). chicken DT40 Tdp1-/-;hTDP1 cells + 20 nM CPT, ATP luminescence, 48 h. AID 686979. Potency, µM (titrated, usually from 46.2 µM), inactives show at the top dose activity change, negative = growth inhibition, hits mostly inhibitors; further: nearly all actives have a fitted effect of over 55% in size
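Chicken DT40 Tdp1-/- cells complemented with human TDP1, 400 cells/well, exposed to compounds plus 20 nM camptothecin for at least 48 h at 37 C; viability read as ATP content by CellTiter-Glo luminescence.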
* = called active by the depositor; ? = inconclusive; . = no result shown; [ ] = dose if it differs, or a comment. The call rests on the fitted dose curve; in most records, active means well fitted curve in the direction sought with a large enough effect; inconclusive means small, poorly fitted or top-dose-only effect, or another doubt; inactive means no such curve, though single readings can be large; an effect the other way counts as inactive or inconclusive. On the % scale 0 is the no-effect control and ±100 the full control effect; potency means the concentration at half of the fitted maximal effect.

SMILES	RORg inh	Gal4-VP16 FLuc	TDP1 cell noCPT	TDP1 block	TDP1 cell CPT
CC(C)(C)CNC(=O)C1(C)CCN1C(=O)c1ccccc1CCc1ccccc1 (stereo not given)	.	.	16.4µM*	.	20.6µM*
CCCc1cc(=O)oc2cc(OCC(=O)N3CCC(C(N)=O)CC3)ccc12	-4.9%	3.6%	-1.0%	.	7.4%
Cc1cnc(-n2ncc(C(=O)NC(C)(C)CO)c2-c2cccs2)nc1-c1ccc(F)cc1	.	.	?	.	-10.2%[9.04 µM]
CCN(CC)S(=O)(=O)c1ccc(N2CCOCC2)c(NC(=O)c2cc3ccccc3oc2=O)c1	?	-3.6%	16.4µM*	5.4%	?
COc1ccc2cc(-c3ccn[nH]3)ccc2c1	-23.9%	8.0%	-20.4%	.	?
C=CCN1C(=O)/C(=C/c2cccs2)S/C1=N\S(=O)(=O)c1ccc(F)cc1	-2.9%	-6.2%	-25.0%	-0.6%	-28.8%
CCOC(=O)N1CCN(c2c(NCc3ccc(F)cc3)c(=O)c2=O)CC1	-9.1%	-7.0%	3.26µM*	7.7%	4.11µM*
CC(C)Cn1c(-c2ccc(S(=O)(=O)N3CCCC3)cc2)csc1=Nc1ccccc1	.	.	3.26µM*	9.7%	5.8µM*
COc1cc2ccccc2cc1C(=O)N(CCN(C)C)c1nc2ccc(C)cc2s1	-21.7%	-11.4%	?	8.2%	?
Cc1ccccc1CCNC(=O)c1ccc2c(c1)c(C)c(C)n2Cc1ccccc1	.	.	?	13.2%	18.4µM*
Cc1ccccc1OCc1nc2ccccc2[nH]1	-23.8%	-12.6%	16.4µM*	-7.7%	23.1µM*
O=C(N/N=C/c1cn(-c2ccccc2)nc1-c1cc2ccccc2o1)c1ccncc1	2.82µM*	4.47µM*	18.4µM*	2.6%	25.9µM*
Cc1[nH]nc2c1C(c1ccc(O)cc1)C1=C(CC(C)(C)CC1=O)N2 (stereo not given)	10.3%	2.0%	5.7%	4.6%	2.2%
CCOC(=O)c1cc(C#N)c(NCc2ccccc2)nc1C	-26.1%	-1.3%	-10.5%	1.0%	-28.1%
O=C(O)c1ccc(NC(=S)NC(=O)c2ccc(-c3ccccc3)cc2)cc1	12.8%	0.9%	?	.	13.9%
O=C(NNC1=NCCC1)c1cccc(Br)c1	?	?	-12.0%	5.9%	4.8%
CCc1ccc(NS(=O)(=O)c2ccc(OC)c(C)c2)cc1	-44.4%	?	23.1µM*	3.9%	?
O=[N+]([O-])c1cc(C(F)(F)F)cc([N+](=O)[O-])c1NCCN1CCNCC1	-13.4%	1.8%	20.6µM*	.	20.6µM*
O=C(CNS(=O)(=O)c1ccc(Br)s1)Nc1ccc2c(c1)OCCO2	35.7%	0.5%	?	4.7%	?
COc1ccc(/C=C\c2onc(C)c2S(=O)(=O)N2CCC(C(=O)Nc3ccccc3OC)CC2)cc1	.	.	23.1µM*	4.7%	?
COc1cc(C2N=C(N)Nc3nc4ccccc4n32)ccc1OCC(=O)O (stereo not given)	.	.	3.3%	0.6%	3.9%
CCN(CC)C(CNC(=O)c1cc(=O)[nH]c2ccccc12)c1ccccc1Cl (stereo not given)	-7.1%	3.6%	-15.0%	.	-1.2%
O=C(Nc1cc(Cl)ccc1O)C1CC(c2c(F)cccc2Cl)=NO1 (stereo not given)	5.0%	1.3%	?	.	?
C/C(CC(=O)Nc1ccc(N(C)C)cc1)=N\NC(=O)c1ccc([N+](=O)[O-])cc1Cl	?	?	20.6µM*	3.5%	?
COc1ccc2c(c1)c1c(c(=O)n(-c3ccc(F)c(Cl)c3)c(=O)n1Cc1cccc(C)c1)n2C	.	.	?	-2.8%	?
SMILES	RORg inh	Gal4-VP16 FLuc	TDP1 cell noCPT	TDP1 block	TDP1 cell CPT
O=C(CCn1c(=O)oc2ccccc21)Nc1cccc([N+](=O)[O-])c1	-4.1%	3.8%	-0.2%	-1.5%	-4.2%
COc1ccc2c(c1)c(CC(=O)Nc1cc(C)c(OC)c(C)c1)c(C)n2C(=O)c1ccc(Cl)cc1	.	.	?	-3.2%	?
C/C(N)=C(/C#N)C(=O)COc1ncnc2ccccc12	5.5%	-6.3%	5.2%	-4.0%	7.9%
COc1ccc([C@H]2C[C@H](O)[C@@H](n3cc(C4CC4)nn3)CN2C(=O)c2cccs2)cc1	.	.	5.7%	.	10.9%
CCN(CC(=O)Nc1c(F)cccc1F)C(=O)CSCC(=O)Nc1ccc(OC)cc1	.	.	?	.	-2.6%
C=CCn1c(=S)[nH]c2cc(C(=O)N3CCN(c4ccccc4OC)CC3)ccc2c1=O	.	.	?	0.5%[56.1 µM]	?
CCCc1c(-c2ccc(F)cc2)ncn1Cc1ccccc1OC	.	.	2.06µM*	.	1.64µM*
CN(C(=O)CCOc1ccccc1)c1c(N)n(Cc2ccccc2)c(=O)[nH]c1=O	.	.	11.4%	-6.9%[0.505 µM]	9.5%
COc1cc(CC(=O)NC(c2ccccc2)c2ccccc2)cc(OC)c1OC	18.2%	-0.1%	13µM*	8.4%	14.6µM*
COc1cc(NCC(=O)Nc2cccc(S(=O)(=O)N3CCCCC3)c2)cc(OC)c1OC	.	.	-0.8%	6.9%	-18.5%
O=c1c2ccccc2sn1-c1ccc(S(=O)(=O)N2CCCC2)cc1	24.5%	-15.5%	5.17µM*	6.4%	3.26µM*
CC1CCCCN1C(=O)CSc1c2c(nc3cc(Cl)ccc13)CCCC2 (stereo not given)	.	.	18.4µM*	6.4%	?
O=C(c1nc(-c2ccc(Cl)cc2)n2c1CCCCC2)N1CCN(c2ccc(F)cc2)CC1	.	.	10.3µM*	11.2%	23.1µM*
COc1cc2c(cc1OC)CN(Cc1cc(OC)c(O)c(OC)c1)CC2	-7.5%	-17.8%	0.1%	4.7%	-19.4%
Cc1cc(C(=O)N2CCN(c3ccccc3)CC2)c2c(C)nn(-c3cccc(F)c3)c2n1	.	.	16.4µM*	-2.1%	?
CCOC(=O)Cn1c(CN(Cc2ccccc2)Cc2ccccc2)nc2c1c(=O)n(C)c(=O)n2C	26.1%	-8.9%	?	2.9%	20.6µM*
Cc1[nH]n(-c2ccc([N+](=O)[O-])cc2)c(=O)c1/C=N/N1CCOCC1	-3.2%	4.9%	?	5.1%	11.6µM*
CNc1sc(C(=O)c2ccccc2F)c(N)c1-c1nc2ccccc2s1	7.94µM*	12.6µM*	?	11.8%	?
CC[C@H]1c2[nH]c3ccc(C(C)C)cc3c2[C@@H]2CCN3C(=O)CCC[C@H]1[C@H]23	.	.	10µM*	.	10µM*
Cc1ccc2sc(N(Cc3cccnc3)C(=O)Cc3ccccc3)nc2c1C	.	.	?	2.6%	?
Cc1c(C)n(Cc2ccccc2)c2ccc(C(=O)NCc3ccc(OC(C)C)cc3)cc12	.	.	11.6µM*	7.9%	16.4µM*
CCN(CC)S(=O)(=O)c1ccc(N2CCN(c3cccc(OC)c3)CC2)c([N+](=O)[O-])c1	40.7%	0.3%	8.2µM*	5.6%	13µM*

High-throughput results deposited in PubChem by National Center for Advancing Translational Sciences (NCATS).
